Most compounds without a hit are left out; they make up all but 19% or so of the library.
DT40 TDP1 CPT: qHTS for Inhibitors of human tyrosyl-DNA phosphodiesterase 1 (TDP1): qHTS in cells in presence of CPT. AID 686979, 2013. Potency, µM (top dose mostly 46.2 µM), for inactives: at the highest dose activity change, negative = growth inhibition, usual class: inhibitors. actives 12% (n = 420,000). chicken DT40 Tdp1-/-;hTDP1 cells + 20 nM CPT, ATP luminescence, 48 h; further: potency means the concentration at half of the fitted maximal effect; nearly all actives have a fitted effect of over 55% in size
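Chicken DT40 Tdp1-/- cells stably complemented with human TDP1 were seeded at 400 cells/well in medium containing 20 nM camptothecin, exposed to pin-transferred compounds, and grown at 37 °C for at least 48 hr. Viability was read as ATP luminescence.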
HT1080NT lethal: qHTS for induction of synthetic lethality in tumor cells producing 2HG: qHTS for the HT-1080-NT fibrosarcoma cell line. HT-1080-NT fibrosarcoma viability, CellTiter-Glo ATP luminescence, 48 h. actives 1.6% (n = 360,000). Potency, µM (series often up to 46.1 µM), inactives show at the highest dose activity, negative = less viability, hits mostly cytotoxic;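 further: NT is the 2HG producing partner of a matched IDH1 knockdown line; potency means the concentration at half of the fitted maximal effect; 0% = DMSO-treated cells and -100% = media-only wells without cells; nearly all actives have a fitted effect of over 55% in size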
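Viability by CellTiter-Glo luminescence after 48 h compound exposure at 37C of HT-1080-NT cells (750/well, RPMI, 5% FBS). % activity scaled between DMSO wells and medium-only wells, then curve-fitted and categorized by curve class.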
HT1080 IDH1KD tx: qHTS for induction of synthetic lethality in tumor cells producing 2HG: qHTS for the HT-1080-IDH1KD cell line | Potency, µM (titrated, usually from 46.1 µM), for the others: at the top dose activity, negative = toxicity, usual class: cytotoxic | HT-1080 IDH1 knockdown viability, ATP luminescence, 48 h | actives 2% (n = 360,000) | AID 686971, 2013;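 further: potency means the concentration at half of the fitted maximal effect; 0% = DMSO wells and -100% = cell-free medium wells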
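Knockdown cells (IDH1KD HT-1080) received compounds 2 h after plating at 750 cells/well and were kept 48 h at 37 °C in 5% FBS RPMI. A CellTiter-Glo luminescence read gave % activity for curve fitting.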
TDP1 cell noCPT: qHTS for Inhibitors of human tyrosyl-DNA phosphodiesterase 1 (TDP1): qHTS in cells in absence of CPT | actives 15% (n = 420,000) | Potency, µM (titrated, usually from 46.2 µM), for inactives: at the top dose activity change, negative = growth inhibition, actives largely listed as inhibitors | DT40 Tdp1-/- hTDP1 cells, no CPT, ATP luminescence, 48 h | AID 686978, 2013; further: potency means the concentration at half of the fitted maximal effect; nearly all actives have a fitted effect of over 55% in size
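Growth of hTDP1-complemented DT40 Tdp1-knockout cells is measured by ATP luminescence after at least 48 hr compound exposure at 37 °C, with DMSO substituting for the 20 nM CPT used in the parallel screen.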
IL-1B inflam inh: qHTS for Inhibitors of Inflammasome Signaling: IL-1-beta AlphaLISA Primary Screen. THP-1 LPS/ATP IL-1B secretion, AlphaLISA, 16 h; hits give low values. activity change, % at 57.5 µM. actives 4.7% (n = 360,000). AID 743279, 2014; in the data active means activity change below about -50%; inconclusive means mostly about -30% to -49%
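Secreted IL-1B measured by AlphaLISA bead assay after 16 h compound exposure of THP-1 cells; compounds (final up to 57.5 uM) added 1 h before LPS (250 ng/mL) and ATP (1.25 mM) stimulation; lower signal means less secretion.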
ELG1 DNA repair: qHTS screen for small molecules that inhibit ELG1-dependent DNA repair in human embryonic kidney (HEK293T) cells expressing luciferase-tagged ELG1; HEK293T ELG1-luciferase reporter, luminescence, 16 h; DNA damage induced by 5-fluorouridine; Potency, µM (top dose mostly 46.1 µM), inactives show at the top dose activity change, negative = inhibition, actives largely listed as inhibitors; actives 2.3% (n = 330,000); further: potency means the concentration at half of the fitted maximal effect; nearly all actives have a fitted effect of over 55% in size
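DMSO vehicle served as the neutral condition. Each well held 2,000 cells given 5-fluorouridine plus compound; after 16 hr at 37 °C/5% CO2, ONE-Glo was added and luciferase measured 30 min later.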
Starred values were filed as active, the others as inactive; u = inconclusive; x = not tested or not shown; [ ] = dose if it differs, or a comment. Unless noted, the call rests on the fitted dose curve; in most records, active means well fitted curve in the direction sought with a large enough effect; inconclusive means small, poorly fitted or top-dose-only effect, or another doubt; inactive means no such curve, though single readings can be large; an effect the other way counts as inactive or inconclusive. Unless noted, on the % scale 0 is the no-effect control and ±100 the full control effect.

SMILES	DT40 TDP1 CPT	HT1080NT lethal	HT1080 IDH1KD tx	TDP1 cell noCPT	IL-1B inflam inh	ELG1 DNA repair
Cc1ccc2oc(=O)c3cc(C(=O)N(Cc4ccccc4)C(C)C)sc3c2c1	18µM*	x	x	21µM*	x	x
Cc1ccc(Cn2ncc3c(N4CCN(C5CCCC5)CC4)ncnc32)cc1	u	4%	3%	-26%	12	-18%
Cc1nc2c(O)cccc2cc1CO	-4%	4%	17%	4%	-9	1%
N#Cc1ccccc1NC(=O)C(=O)NCCc1csc2nc(-c3cccc(F)c3)nn12	-20%	x	x	-28%	x	x
CCCCCCn1cc(CN2CC(N3CCN(CCN(C)C)CC3)CS2(=O)=O)nn1 (centres undefined)	2%	5%	11%	-6%	6	x
COc1cccc(-c2nc(CS(=O)CC(=O)NCCc3ccccc3)c(C)o2)c1 (centres undefined)	u	-4%	-2%	u	30	22%
CC1CCC(NC(=O)C(NC(=O)c2ccccc2)C(C)C)CC1 (centres undefined)	-14%	-3%	-3%	-14%	-1	-6%
CC(C)CNC(=S)NC(=O)c1ccc(Cl)cc1Cl	13µM*	1%	-7%	u	71	u
COc1ccc(C(=O)c2[nH]c(N)c(C(=O)NCCc3c[nH]c4ccccc34)c2-c2ccc(Cl)c(F)c2)cc1	u	u	21µM*	18µM*	-17	x
O=C(CSc1n[nH]c(-c2ccncc2)n1)Nc1ccccc1C(F)(F)F	18µM*	6%	5%	10µM*	32	-3%
O=C(NCCN1CCNC1=O)C1CCC(=O)N(Cc2cccc(C(F)(F)F)c2)C1 (centres undefined)	-4%	0%	12%	1%	-8	26%
COc1ccc(C(=O)NCC(=O)N2CCCC(C(F)(F)F)C2)cc1OC (centres undefined)	8%	3%	11%	5%	21	14%
Cc1ccc(-c2ccnc3nc(-n4cccc4)nn23)o1	15µM*	4%	u	21µM*	28	-9%
O=C1OC[C@@H]2CCCN2C(=O)[C@@H](CC(=O)N(CCO)Cc2ccccc2)C/C=C\C[C@H]1Cc1ccc(F)cc1	u	-8%	-10%	15µM*	-17	u
COC(=O)c1ccc(-c2ccco2)n1Cc1nc(-c2ccc(OC)c(OC)c2)oc1C	23µM*	-26%	u	16µM*	u	u
CN(C)c1ccc2c(O)cc(=O)n(C)c2c1	15µM*	6%	u	16µM*	33	9%
Cc1cc(-c2ccnc(-n3ncc(C(=O)N(C)CC(O)c4ccccc4)c3C)n2)c(C)s1 (centres undefined)	0%[9.04 µM]	x	x	-30%	x	x
O=C(CSC1=NS(=O)(=O)c2ccccc2N1)NCCc1ccccc1	13%	3%	6%	0%	10	20%
N#CNC(=Nc1ccc(Cl)cc1)Oc1ccccc1	u	-5%	-3%	u	-55*	u
O=C(CSc1ccccc1)Nc1ccc(Cl)c(S(=O)(=O)N2CCOCC2)c1	-2%	-20%	-15%	-26%	-23	13µM*
CCOc1ccc(/C=N/Nc2nc(C)cs2)c(O)c1	10µM*	-6%	-12%	u	-10	u
CC(C)c1nc(C(=O)N2CCCC(CCC(=O)N(C)CCc3ccccn3)C2)cs1 (centres undefined)	-21%	-1%	3%	-30%	9	1%
CC(C)c1cc(C(C)C)c(S(=O)(=O)N2CCNCC2)c(C(C)C)c1	u	u	u	u	-81*	x
O=C(CSc1ccccn1)Nc1ccc2c(c1)C(=O)c1ccccc1C2=O	u	u	21µM*	16µM*	0	u
CCCC1CC(C(=O)N[C@H](C(C)O)C2OC(SC)[C@@H](O)C(O)C2O)N(C)C1 (some centres undefined)	-4%	x	x	-5%	x	x
SMILES	DT40 TDP1 CPT	HT1080NT lethal	HT1080 IDH1KD tx	TDP1 cell noCPT	IL-1B inflam inh	ELG1 DNA repair
CN(C)CCCN(C(=O)c1ccco1)c1nc2cc3c(cc2s1)OCO3	3.7µM*	u	u	5.2µM*	u	20%
CC1(C)NC(=O)N(CC(=O)Nc2ccc(-n3cnnn3)cc2)C1=O	-1%	4%	9%	-3%	4	u
Cc1c(NC(=O)c2cc(=O)[nH]c3ccccc23)c(=O)n(-c2ccccc2)n1C	1%	0%	-1%	24%	19	7%
COc1ccc(CNCc2cccc(Cl)c2)cc1	u	-2%	-2%	-25%	-19	u
COc1cccc(S(=O)(=O)N(C)C[C@H]2OCc3cnnn3CCCC(=O)N([C@@H](C)CO)C[C@@H]2C)c1	1%	-6%	-5%	u	18	x
CNC(=O)/C(C#N)=C/c1c(N(Cc2ccccc2)Cc2ccccc2)nc2c(C)cccn2c1=O	u	18µM*	u	u	u	23µM*
COc1ccc(CCC(C)NCc2cc(OC)cc(OC)c2)cc1 (centres undefined)	u	1%	-3%	u	-17	7%
O=C(NCC1CCCO1)c1ccc(Oc2ccc([N+](=O)[O-])cc2Cl)cc1 (centres undefined)	-1%	1%	-6%	11%	9	u
COc1ccccc1CNc1cc(-c2ccccc2C)ncn1	4.1µM*	x	x	4.1µM*	x	x
Cc1cc(C)n2c(NC3CCCC3)c(-c3cc4ccccc4o3)nc2n1	u	-29%	4%	u	15	x
N#CC1=C(N)OC2=C(C(=O)CCC2)C1C1C=CCCC1 (centres undefined)	-16%	8%	6%	-26%	-12	3%
O=c1[nH]cc(S(=O)(=O)NCc2ccccc2)c(=O)[nH]1	-9%	3%	7%	32%	1	17%
COc1ccc2cc3cc(C(=O)N4CCN(c5ccccn5)CC4)oc3nc2c1	u	10%	2%	18µM*	6	-4%
CCOc1ccc(-n2nc3c(SCCN4CCCC4)nnc(C)c3c2C)cc1	1%	u	u	-25%	-97*	-7%
COc1ccc(CCNC(=O)CSc2nnc(-c3ccccc3)c3ccccc23)cc1OC	16µM*	9%	7%	u	0	u
